# Shown are actives, neighbours in structure and some others; about 1.4% of the full set was active somewhere.
# AID504770 = growth inhibitors of E. coli YBA685 in a screen for V. cholerae RctB (chromosome II replication) inhibitors; hit rate 0.27% among 130,000; AID 504770; z-score (no concentration beside the values); E. coli YBA685 rctB-dependent plasmid, OD600 growth, 3 h; stronger effect = lower value; in the data active = z-score below about -2, passing the limit was not always enough
# Mtb MenB inh = Mtb MenB enzyme inhibition. P9WNP5. MenB enzyme assay, absorbance read-out. inhibition, % (concentration not given with the values). hit rate 0.43% among 100,000. AID 540299; in the data active = inhibition above about 21%, passing the limit was not always enough
# Target sequence (P9WNP5 whole entry, looked up): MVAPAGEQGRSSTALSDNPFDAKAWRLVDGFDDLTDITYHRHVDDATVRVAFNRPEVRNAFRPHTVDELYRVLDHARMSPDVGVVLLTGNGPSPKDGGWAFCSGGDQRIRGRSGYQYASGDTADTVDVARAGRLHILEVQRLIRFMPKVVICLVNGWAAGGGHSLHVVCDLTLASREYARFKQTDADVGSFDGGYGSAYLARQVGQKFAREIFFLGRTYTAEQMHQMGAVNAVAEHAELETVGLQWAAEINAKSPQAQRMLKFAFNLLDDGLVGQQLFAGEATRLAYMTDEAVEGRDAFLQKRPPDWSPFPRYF
# Polio RdRp inh = inhibitors of poliovirus RNA polymerase binding and polymerization; poliovirus polymerase elongation, fluorescence polarization; stronger effect = lower value; P03300; hit rate 0.66% among 150,000; % elongation, % (compound at 16.7 µg/mL); AID 588519; in the data active = % elongation below about 90%
# MbtI inh = MbtI salicylate synthase inhibition; purified MbtI enzyme, fluorescence intensity read-out; hit rate 0.89% among 100,000; inhibition, % (test concentration not listed); P9WFX0; in the data active = inhibition mostly above about 56%, no sharp cut-off; inactive = mostly below about 77%
# * marks the source's active call; other numbers are inactive results; i = inactive; · = no result given.
SMILES,AID504770,Mtb MenB inh,Polio RdRp inh,MbtI inh
CC1CCC2(CC1)NC(=O)N(NC(=S)NCc1ccc3c(c1)OCO3)C2=O (stereo not drawn),2.2,-29,103,67*
O=C(CS(=O)(=O)Cc1ccccc1)Nc1ccc2c(c1)OCO2,-0.95,-16,103,7
CC(C)NC(=O)Cn1c(SCC(=O)N2CCc3ccccc32)nc2ccccc21,-0.5,0,102,-6
Cc1[nH]c(=S)n(C2CCCCC2)c1C,-0.35,-16,101,35
O=C1c2ccccc2CC1Sc1nnc(-c2ccco2)c(-c2ccco2)n1 (stereo not drawn),0.9,5,99,97*
COC(=O)c1c(NC(=O)CCCOc2cccc(C)c2)sc2c1C(C(=O)OC)CC2 (stereo not drawn),·,·,81*,·
O=c1[nH][nH]c(=S)n1CCc1ccccc1,-0.55,-13,93,68*
CCN1CCCC1CNC(=O)c1ccc(N(C)S(=O)(=O)c2ccc(C)cc2)cc1 (stereo not drawn),0.95,7,103,12
C=CCSc1ccccc1N,-1.5,-29,105,50
Cc1cccc(NC(=S)N2CCCCC2C(N)=O)c1 (stereo not drawn),0,5,97,58*
COc1ccc(OC)c(N2C(=O)C=CC2=O)c1,1.4,·,99,97*
CN1c2ccccc2N(C)C1c1ccc(O)cc1,-1.5,-33,83*,10
CCN(CC)C(=O)CSc1nnc(SCc2ccccc2)s1,-2.1,-18,101,-5
CC(=O)Oc1ccc(-c2ccc(C(=O)O)cc2)cc1Cl,-0.5,·,100,85*
COc1cccc(OC)c1C(=O)Nc1nnc(CC(C)(C)C)s1,-0.25,-19,71*,·
NC(=S)c1cccc(Oc2ccccc2)c1,2,-69,87*,30
CCC1=C(c2ccc(C)cc2)S(=O)(=O)NC1=NCC(=O)O,-0.55,-8,102,10
CC(C)Cn1cc(NC(=O)NCc2ccc(Cl)cc2)c2ccccc2c1=O,·,·,106,·
O=C(Cc1cccc2ccccc12)Nc1nnc(-c2ccccc2)s1,0,·,·,·
COC(=O)c1c(-c2ccccc2)csc1N,-0.75,-19,94,59*
CNc1nc(-c2ccccc2)[n+](-c2ccccc2)s1,-0.45,·,102,100*
Cn1c(CNC(=O)C2CCCCC2)cc2cc(Cl)ccc21,-0.35,23*,104,·
CCOC(=O)C1CCN(C(=S)c2ccccc2)CC1,-0.65,-9,103,59*
O=C(NCCc1ccccc1)c1sc(=S)n2c1[nH]c(=O)c1ccccc12,0,-5,95,67
O=C1CSC(=S)N1Nc1ccccc1,-4,-59,105,76*
SMILES,AID504770,Mtb MenB inh,Polio RdRp inh,MbtI inh
CCCn1c(SCC(=O)c2cccs2)n[nH]c1=O,0.2,-15,·,64*
CCOc1ccc2c(c1)SC1=NS(=O)(=O)CCN12,-0.5,·,·,·
O=C1CC(c2n[nH]c(=S)o2)CN1c1ccc(Cl)cc1 (stereo not drawn),-0.25,17,99,82*
CCN(CC)S(=O)(=O)c1ccc2c(c1)nc(CC(=O)O)n2C,0.5,-21,81*,94*
COCCOc1ccc(C(F)(F)F)cc1Nc1nc2ccccc2o1,-0.4,-53,87*,18
COc1cccc2c(C)cc(=O)[nH]c12,1.8,·,104,-4
COc1ccc(-c2c(C#N)c(N)nc(OC)c2C#N)cc1,0.1,-28,101,42
CN(C)S(=O)(=O)c1ccc(=S)[nH]c1,-0.75,-53,96,95*
C1=C2Nc3ccccc3N=C(c3ccccc3)C2NN1c1ccccc1 (stereo not drawn),1,-6,103,1
Cc1cc(C(=O)N(C)c2ccccc2)on1,-0.8,·,·,·
CC(=O)c1cccc(NC(=O)c2oc3c(c2C)-c2nn(Cc4ccc(Cl)cc4)cc2CC3)c1,·,·,93,·
Nc1cc(=O)[nH]c(=O)n1C1CC1,0.1,15,102,3
COc1cccc(C2NS(=O)(=O)N=C3CCCCCN32)c1OC(F)F (stereo not drawn),-0.2,-13,103,3
Cc1ccccc1NC(=O)/C=C\C(N)=O,0.65,-8,104,99*
CCOC(=O)Cn1c(O)c(N=NC(=O)c2cccc(F)c2)c2ccccc21,-1.2,3,100,-16
CCN1CCN(CCCNC(=O)c2cc3c(=O)n(C)c4ccccc4c3s2)CC1,·,·,74*,·
CCCCS(=O)(=O)Nc1ccc(C)cn1,0.55,0,83*,101
CC(=O)N1CCN(c2nc(N)c3c(N)nc4c(c3c2C#N)CC(=O)N4C)CC1,0.25,2,18*,-18
Clc1cc2[nH]cc(-c3nnnn3-c3ccccc3)c2cc1Cl,1.1,·,·,·
CCOC(=O)c1oc2ccccc2c1COC(=O)CSc1nc(C)cc(C)n1,-0.4,-10,96,-3
CCOC(=O)c1c(NC(=O)c2ccc(S(=O)(=O)N3CCC(C)CC3)cc2)sc2c1CCN(C)C2,·,·,90*,·
O=C1C(c2c(O)n(-c3cc(Cl)cc(Cl)c3)[nH]c2=O)=Nc2ccccc21,1.2,3,103,84*
CC(C)OC(=O)CSc1nnc(-c2ccc(O)cc2)n1-c1ccccc1,0.25,-35,104,-14
O=C(O)Cc1c(-c2ccc(Cl)cc2)nc2ccccc2c1C(=O)O,-0.6,·,·,·
CCOc1ccc(/C=N/C2=C(C#N)C3CCCCC3S2)cc1OC (stereo not drawn),0.8,2,103,-4
SMILES,AID504770,Mtb MenB inh,Polio RdRp inh,MbtI inh
Nn1c(SCC(=O)N2CCc3ccccc32)nnc1C(F)(F)F,-0.55,-6,99,9
CCOC(=O)N1CCN(S(=O)(=O)c2ccccc2)CC1,0.25,·,·,·
N#C/C(C(=O)N1CCCCC1)=C1/SC=C(c2ccccc2)N1c1ccccc1,-0.8,-41,101,-12
c1csc(-c2nnc3n2-c2ccccc2SC3)c1,-1.5,-28,109,-13
O=C1c2ccccc2C(=O)C1c1cc(=O)[nH]c2ccccc12,-0.65,-168,87*,6
COCCn1c(=NC(=O)c2ccccc2)sc2cc(OC)ccc21,-0.6,-16,101,21
C=CCn1c(N)nc2c1c(=O)n(C)c(=O)n2C,-0.6,49*,101,-5
O=C1CCCC(=O)C1C(c1ccc(-c2cc(C(F)(F)F)ccc2Cl)o1)C1C(=O)CCCC1=O,-0.85,-20,102,99*
CCCN(CCC)C1=CC(=O)C(C)=C(C)C1=O,0,-34,86*,-26
O=C(COc1cccc(-n2cnnn2)c1)NCC1CCCCC1,-0.4,-14,103,17
COc1ccccc1C1/C(=C(\O)c2ccc(Cl)cc2)C(=O)C(=O)N1CCC(=O)O (stereo not drawn),-0.3,5,100,19
CCS(=O)(=O)N1CCC(c2nc3ccccc3s2)CC1,0.5,-2,103,-5
Clc1cccnc1N1CCOCC1,0.1,·,·,·
Cc1cc(C)cc(NC(=O)c2sc3nc(-c4cc5ccccc5oc4=O)[nH]c(=O)c3c2C)c1,·,·,105,·
CCOc1ccccc1OCC(=O)N(C)Cc1ccc2c(c1)OCCO2,-0.05,4,105,-4
CCc1c(C)sc(NC(=O)c2cc(-c3ccccc3)on2)c1C#N,3.6,-11,83*,·
C=C(C)c1ccccc(=O)c1O,-5*,·,·,·
O=S1OCC(COc2cccc3ccccc23)O1 (stereo not drawn),-0.85,-12,76*,·

# Source: PubChem
